Screening results: PubChem, National Center for Advancing Translational Sciences (NCATS)
Many of the other results were omitted from the sample, so hits are more common in it than they were.
HT1080 IDH1KD tx = HT-1080 IDH1 knockdown cell toxicity (counter line); HT-1080 IDH1 knockdown viability, ATP luminescence, 48 h; Potency, µM (series often up to 46.1 µM), for the others: at the top dose activity, negative = toxicity, actives largely listed as cytotoxic; 360,000 compounds, 2% hits;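 note: potency is the fitted concentration of half-maximal effect; 0% = DMSO wells and -100% = cell-free medium wells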
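In this qHTS, HT-1080 cells depleted of IDH1 are exposed for 48 h at 37 °C to compound titrations. Toxicity is scored from CellTiter-Glo luminescence, with DMSO as full viability and medium alone as none.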
TDP1 cell noCPT = qHTS for Inhibitors of human tyrosyl-DNA phosphodiesterase 1 (TDP1): qHTS in cells in absence of CPT | DT40 Tdp1-/- hTDP1 cells, no CPT, ATP luminescence, 48 h | Potency, µM (top dose mostly 46.2 µM), for inactives: at the highest dose activity change, negative = growth inhibition, actives largely listed as inhibitors | AID 686978, 2013 | 420,000 compounds, 15% hits; note: potency is the fitted concentration of half-maximal effect; nearly all actives have a fitted effect of over 55% in size
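Growth of hTDP1-complemented DT40 Tdp1-knockout cells is measured by ATP luminescence after at least 48 hr compound exposure at 37 °C, with DMSO substituting for the 20 nM CPT used in the parallel screen.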
DT40 TDP1 CPT = DT40-hTDP1 cell growth loss with CPT | chicken DT40 Tdp1-/-;hTDP1 cells + 20 nM CPT, ATP luminescence, 48 h | Potency, µM (top dose mostly 46.2 µM), inactives show at the top dose activity change, negative = growth inhibition, actives largely listed as inhibitors | 420,000 compounds, 12% hits; note: potency is the fitted concentration of half-maximal effect; nearly all actives have a fitted effect of over 55% in size
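Chicken DT40 Tdp1-/- cells stably complemented with human TDP1 were seeded at 400 cells/well in medium containing 20 nM camptothecin, exposed to pin-transferred compounds, and grown at 37 °C for at least 48 hr. Viability was read as ATP luminescence.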
IL1B secr inh = inflammasome signaling inhibition, IL-1 beta readout; THP-1 LPS/ATP IL-1B secretion, AlphaLISA, 16 h; stronger effect = lower value; activity change, % at 57.5 µM; 360,000 compounds, 4.7% hits; AID 743279; in the data active = activity change below about -50%; inconclusive = mostly about -30% to -49%
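Secreted IL-1B measured by AlphaLISA bead assay after 16 h compound exposure of THP-1 cells; compounds (final up to 57.5 uM) added 1 h before LPS (250 ng/mL) and ATP (1.25 mM) stimulation; lower signal means less secretion.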
12-LOX inh = blocks human arachidonate 12S-lipoxygenase; P18054; purified 12hLO, xylenol orange hydroperoxide absorbance; Potency, µM (top dose mostly 108 µM), for the others: at the top dose activity change, negative = inhibition, hits mostly inhibitors; 580,000 compounds, 1.1% hits; AID 1671190; note: potency is the fitted concentration of half-maximal effect
Target sequence (P18054 whole entry, looked up): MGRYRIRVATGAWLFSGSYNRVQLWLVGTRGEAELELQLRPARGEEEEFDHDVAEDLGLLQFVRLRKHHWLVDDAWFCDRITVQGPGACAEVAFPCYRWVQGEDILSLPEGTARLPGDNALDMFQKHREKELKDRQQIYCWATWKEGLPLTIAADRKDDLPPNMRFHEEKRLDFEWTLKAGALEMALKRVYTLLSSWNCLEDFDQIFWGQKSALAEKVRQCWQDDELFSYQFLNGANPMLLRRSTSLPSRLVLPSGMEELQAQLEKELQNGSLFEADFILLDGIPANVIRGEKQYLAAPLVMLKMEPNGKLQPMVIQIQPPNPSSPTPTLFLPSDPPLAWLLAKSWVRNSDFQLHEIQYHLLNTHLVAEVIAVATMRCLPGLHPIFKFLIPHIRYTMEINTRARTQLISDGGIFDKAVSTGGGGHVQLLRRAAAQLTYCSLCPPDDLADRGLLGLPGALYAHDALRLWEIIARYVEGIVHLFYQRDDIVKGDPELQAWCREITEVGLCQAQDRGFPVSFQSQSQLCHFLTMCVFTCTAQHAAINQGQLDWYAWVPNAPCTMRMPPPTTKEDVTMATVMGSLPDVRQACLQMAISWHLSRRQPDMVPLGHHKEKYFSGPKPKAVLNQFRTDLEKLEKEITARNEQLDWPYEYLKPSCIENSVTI
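Purified human 12hLO at 150 nM in 25 mM Hepes, 0.01% Triton X-100, pH 7.0, preincubated 15 min at room temperature with compound. Reaction started with 40 uM arachidonic acid, 30 min at room temperature. Hydroperoxide measured by Fe-xylenol orange, 573/405 nm absorbance ratio.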
HT1080-NT tox = kills 2HG-producing HT-1080-NT fibrosarcoma cells | 360,000 compounds, 1.6% hits | Potency, µM (series often up to 46.1 µM), inactives show at the highest dose activity, negative = less viability, hits mostly cytotoxic | AID 686970 | HT-1080-NT fibrosarcoma viability, CellTiter-Glo ATP luminescence, 48 h;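 note: NT is the 2HG producing partner of a matched IDH1 knockdown line; potency is the fitted concentration of half-maximal effect; 0% = DMSO-treated cells and -100% = media-only wells without cells; nearly all actives have a fitted effect of over 55% in size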
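Luminescent CellTiter-Glo readout after 48 hours of compound exposure at 37 degrees C defined viability of HT-1080-NT cells. Activity was normalized to DMSO wells and cell-free media wells; concentration-response curves were fitted and assigned curve classes.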
Active calls of the source: *; ? = inconclusive; . = no result shown; ! = a repeat was not active; [ ] = another dose, or the depositor's remark. Unless noted, calls come from the whole dose curve; as a rule, active = well fitted curve in the direction sought with a large enough effect; inconclusive = small, poorly fitted or top-dose-only effect, or another doubt; inactive = no such curve, though single readings can be large; an effect the other way counts as inactive or inconclusive. Unless noted, % is set by controls: 0 for no effect and ±100 for the full control effect.

SMILES	HT1080 IDH1KD tx	TDP1 cell noCPT	DT40 TDP1 CPT	IL1B secr inh	12-LOX inh	HT1080-NT tox
Cc1cc(C)c(S(=O)(=O)NCCc2cc3ccc(C)c(C)c3[nH]c2=O)c(C)c1	20%	18µM*	?	-3	-5%	7%
CCOC(=O)N1CCC(N2Cc3cccc(C(=O)Nc4ccc(OC)c(OC)c4)c3C2=O)CC1	3%	?	18µM*	?	9%[57.4 µM]	18%
Cc1cc(OC(C)C(=O)N2CCN(c3ccccc3)CC2)c2c(C)c(C)c(=O)oc2c1 (stereo not drawn)	-5%	29µM*	?	-3	8%	1%
O=[N+]([O-])c1cc2ncccc2c2ncccc12	-25%	4.6µM*	6.5µM*	?	-13%	?
C#Cc1ccc([C@H]2C=C(C(=O)Nc3ccccc3)O[C@@H](OCc3ccc(CO)cc3)C2)cc1	-15%	?	?	-57*	.	?
O=C(c1ccccc1)c1sc(N2CCOCC2)nc1-c1ccccc1	-11%	?	?	?	-11%	3%
N#Cc1cccc(-c2csc(C(O)(c3ccccc3)C(F)(F)F)n2)c1 (stereo not drawn)	16µM*	?	?	4	?	?
Cn1c(=O)n(C)c2cc(NS(=O)(=O)c3ccc(Cl)cc3)c(NCc3ccccc3)cc21	.	13µM*	10µM*	.	-28%	.
O=C1NC(Cc2ccc(O)cc2)c2nc3ccc(Cl)cc3c(=O)n2-c2cc(Cl)ccc21 (stereo not drawn)	.	.	.	.	-16%	.
COc1cc(-c2cc3nc(NCc4cccc(Cl)c4)ccn3n2)cc(OC)c1OC	9.2µM*	5.2µM*	6.5µM*	18	0%	16µM*
Cc1c(Cl)cccc1NC(=S)N1CCCN(Cc2ccc(F)cc2)C1	?	?	?	-88*	?	-10%
COc1ccc(C(=O)/C=C/C(=O)N(CC(=O)NC2CCCCC2)Cc2ccccc2OC)c(O)c1	?	2.1µM*	1.6µM*	-100*	-14%	?
O=C(c1cc(-c2cccc(O)c2)on1)N1CCN(C(c2ccccc2)c2ccccc2)CC1	?	13µM*	21µM*	-53*	15%[57.4 µM]	?
O=S1(=O)CCN2C(c3cccc(Br)c3)=CSC2=N1	.	.	.	.	22µM*	.
CC(C)=CCC/C(C)=C/CNC(=O)C[C@H]1C[C@H](C(=O)N2CCOCC2)[C@@]2(C)c3[nH]c4ccc(Cl)cc4c3CCN2C1=O	8%	?	23µM*	-65*	?	6%
CCOC(=O)c1cc(-c2ccc(C)cc2)n(CCC(=O)NCCN(C)C)c1C	?	-24%	?	-4	-27%	?
CCN(CC)CCCNc1oc(-c2cccc(Cl)c2)nc1C#N	?	23µM*	?	-9	-12%	-2%[9.24 µM]
COc1ccccc1N1CCN(S(=O)(=O)c2cccs2)CC1	1%	-14%	-26%	-12	-11%	0%[9.24 µM]
O=C(CN(C1CCCCC1)S(=O)(=O)c1ccc(F)cc1)NCC1CCCO1 (stereo not drawn)	4.6µM*	7.3µM*	8.2µM*	-106*	-8%	3.7µM*
CCCc1c(-c2ccccc2)ncn1Cc1ccccc1OC	?	5.8µM*	7.3µM*	7	-34%	-27%
C1CCC(NC(=NC2C3CC4CC(C3)CC2C4)N2CCOCC2)CC1 (stereo not drawn)	.	23µM*	29µM*!	.	10%[176 µM]	.
COc1ccc2[nH]c3c(c2c1)CCN1C(=O)N([C@@H](C)C(=O)NCC2CCCO2)C(=O)[C@]31C (stereo partly drawn)	1%	-8%	-5%	8	3%	4%
Cc1ccc(CCNc2ccccc2C)cn1	0%	-19%	-17%	-16	5%	2%
Cc1ccccc1C(=O)NNC(N)=S	.	.	.	.	13%	.
O=Cc1ccc(O)c2ncccc12	3.7µM*	0.58µM*	0.65µM*	-98*	.	2.3µM*
SMILES	HT1080 IDH1KD tx	TDP1 cell noCPT	DT40 TDP1 CPT	IL1B secr inh	12-LOX inh	HT1080-NT tox
CCSc1nc(N2CCOCC2)c2sc3c(c2n1)COC(C)(C)C3	.	.	.	.	9%	.
COc1ccc(-c2csc(C(O)(c3ccccc3)C(F)(F)F)n2)cn1 (stereo not drawn)	-29%	?	?	-18	?	23µM*
O=C(Nc1ccc(S(=O)(=O)NCc2cccnc2)cc1)c1ccco1	-1%	?	?	22	0%	3%
CCOc1ccccc1/C=N/NC(=O)c1c(C)nc2ccc(Br)cn12	-6%	-4%	-1%	31	16%	0%
COCCNCC1C(Oc2ccc(Cl)cc2)C(=O)N1c1ccccc1C (stereo not drawn)	-2%	?	?	-17	-4%	0%
Oc1ccc(/C=N/N=C(c2ccccc2)c2ccccc2)c(O)c1O	?	?	?	-11	40µM*	-15%
Cc1cc(C)c(S(=O)(=O)Nc2ccc(Cl)c(N3CCCS3(=O)=O)c2)c(C)c1	.	.	.	.	89%	.
Cn1cc(CNCC2CCN(c3ncc(C(=O)NO)cn3)CC2)c2ccccc21	.	.	.	.	-23%[57.4 µM]	.
Cc1onc(-c2ccccc2)c1C(=O)NC(=S)Nc1sc2c(c1C#N)CCC(C)C2 (stereo not drawn)	-5%	?	?	31	-25%	-6%
CCOC(=O)c1ccc(NC(=O)CN2C(=O)NC3(CCOCC3)C2=O)cc1	.	.	.	.	11%	.
CCN(CC)Cc1ccc(NC(=O)c2sc3cc(Cl)ccc3c2Cl)cc1	23µM*	16µM*	?	.	?	7.3µM*
COc1cc2nc(N(CCN(C)C)C(=O)c3ccc4ccccc4c3)sc2cc1OC	1%	-3%	-21%	-13	.	14%
COc1ccc(C2(c3ccc(OC)cc3)C=Cc3c(ccc4cc(OC)ccc34)O2)cc1	.	.	.	.	-54%	.
Cc1cccc(NC(=S)NNC(=O)c2ccccc2Br)c1	-1%	?	?	9	-14%	1%
CS(=O)(=O)c1nc(-c2ccccc2)cc(C(F)(F)F)n1	12µM*	1.2µM*	1µM*	-96*	-3%	21µM*
O=C(c1ccc(F)cc1)N1CCC2(CC1)OCC(C(=O)N1CCOCC1)N2C(=O)c1cccc(F)c1 (stereo not drawn)	.	.	.	.	12%	.
NC(=O)CC(NC(=O)c1ccccc1)c1ccc(N2CCN(c3ccccc3)CC2)c([N+](=O)[O-])c1 (stereo not drawn)	-10%	13µM*	21µM*	-10	-12%	-7%
COc1ccc(/C=C/c2nccc3ccccc23)cc1OC	.	14µM*	11µM*	.	.	.
